High-throughput results deposited in PubChem BioAssay by National Center for Advancing Translational Sciences (NCATS).
D2 ag-1 – Beta-Arrestin HTS for Positive Allosteric Modulators of the Human D2 Dopamine Receptor: Agonists | DiscoveRx PathHunter D2 beta-arrestin, luminescence, 90 min; 100% = 57 uM dopamine signal | activation, % (concentration not given with the values) | 360,000 tested, 0.084% active | AID 624465, 2012; in the data active means activation above about 40%; inconclusive means between about 15% and that limit
Target sequence (P14416 whole entry, looked up): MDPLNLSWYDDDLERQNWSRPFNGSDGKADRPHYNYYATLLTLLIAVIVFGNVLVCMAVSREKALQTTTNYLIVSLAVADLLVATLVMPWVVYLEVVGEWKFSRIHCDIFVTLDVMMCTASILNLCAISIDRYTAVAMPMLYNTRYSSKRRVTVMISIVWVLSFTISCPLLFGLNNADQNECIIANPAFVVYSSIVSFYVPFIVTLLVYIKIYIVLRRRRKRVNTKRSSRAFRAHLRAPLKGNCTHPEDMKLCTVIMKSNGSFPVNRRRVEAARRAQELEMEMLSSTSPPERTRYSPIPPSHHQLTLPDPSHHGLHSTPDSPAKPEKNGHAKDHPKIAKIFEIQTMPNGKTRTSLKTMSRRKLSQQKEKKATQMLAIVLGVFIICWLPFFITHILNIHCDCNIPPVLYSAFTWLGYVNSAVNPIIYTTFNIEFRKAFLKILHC
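Agonist mode: compounds alone added to overnight-plated D2 PathHunter cells for 90 min at 37 C, with 57 uM final dopamine (EC100) defining full response. Beta-arrestin recruitment detected by chemiluminescent reagent, read after 1 h at ambient temperature.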
D2 PAM-1 – HTS Assay for Positive Allosteric Modulators of the Human D2 Dopamine Receptor: Primary Screen for Potentiators | D(2) dopamine receptor (Homo sapiens), P14416 | AID 485347, 2010 | 340,000 tested, 0.34% active | HEK293 T-REx D2, calcium flux, EC20 dopamine potentiation | potentiation, % at 10 µM;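 active means potentiation over 3 SD above the plate norm, cut at about 30% in these data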; further: 0% is about no effect
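Using a no-wash calcium dye in inducible, force-coupled HEK293 Trex cells expressing D2, we tracked fluorescence each second for 180 s after compound, then for 180 s after EC20 dopamine to detect augmented signalling.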
D2 ag-2 – HTS Assay for Allosteric Agonists of the Human D2 Dopamine Receptor: Primary Screen for Agonists. D(2) dopamine receptor (Homo sapiens), P14416. HEK293 T-REx D2 cells, calcium flux agonist mode. activation, % at 2 µM. 340,000 tested, 0.53% active. AID 485358, 2010;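 active means activation over 3 SD above normal in the single-dose calcium agonist read, cut at about 30% in these data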; further: 0% is about no effect
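In this primary screen, compounds producing a positive calcium signal within 180 s of addition to tetracycline-induced, force-coupled HEK293 Trex D2 cells are flagged; cells are dye-loaded with a no-wash calcium kit beforehand.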
D2 antagonist – HTS Assay for Allosteric Antagonists of the Human D2 Dopamine Receptor: Primary Screen for Antagonists | D(2) dopamine receptor (Homo sapiens), P14416 | HEK293 TREx D2 cells, calcium flux, dopamine EC80 | inhibition, % at 10 µM | 340,000 tested, 2% active; in the data active means inhibition above about 30%; inactive means below that, where a call was filed; further: 0% is about no effect
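Antagonism is scored as inhibition of an EC80 dopamine-evoked calcium signal in a force-coupled, tetracycline-inducible HEK293 T-REx D2 line, with compound present 180 s before agonist.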
D2 PAM-2 – Beta-Arrestin HTS for Positive Allosteric Modulators of the Human D2 Dopamine Receptor: Potentiators. DiscoveRx D2 beta-arrestin cells, luminescence, 90 min; 100% = 57 uM dopamine signal. potentiation, % (concentration not given with the values). D(2) dopamine receptor (Homo sapiens), P14416. AID 624464, 2012. 360,000 tested, 0.23% active; in the data active means potentiation above about 50%; inconclusive means mostly about 30% to 49%
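D2 cells co-treated with compound plus 50 nM dopamine (EC20) for 90 min at 37 deg C to detect potentiation. Beta-arrestin recruitment was read as enzyme-fragment luminescence after 1 h at ambient temperature. Full response was set by 57 uM dopamine.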
The depositor's hits bear a star; ? = inconclusive; · = not tested or not shown. Only some compounds are listed: those with a hit (about 2.4% of all), similar ones and a draw of the others.

SMILES	D2 ag-1	D2 PAM-1	D2 ag-2	D2 antagonist	D2 PAM-2
COCCNC(=S)N(CCc1c(C)[nH]c2ccc(Cl)cc12)Cc1cccs1	1.4	2.2	0.5	5.3	-1.2
COCCn1c(SCC(=O)Nc2sc(C)c(C)c2C#N)nnc1-c1ccc(OC)cc1	1.2	-23.1	-1.8	4.4	-4.4
COC(=O)C1=C(c2ccccc2)c2ccccc2S(=O)(=O)N1CC(=O)Nc1cccc(C(C)=O)c1	·	-2.0	0.8	·	·
Cc1ccc(C)c(OCC(O)CN2CCC(Cc3ccccc3)CC2)c1 (stereo not given)	-7.2	0.3	-0.4	46.7*	-15.6
CC(C)N(Cc1ccccc1)C(=O)/C=C/c1ccccc1[N+](=O)[O-]	0.2	13.9	0.4	-1.1	-5.4
COc1ccccc1N1CCN(Cc2cnc3ccc(Cl)cn23)CC1	-3.7	-29.1	-0.6	55.2*	-9.2
Cn1nc(C(F)(F)F)c(C#N)c1N1CCN(c2cccc(C(F)(F)F)c2)CC1	-2.5	-19.0	1.1	43.2*	-28.9
Cc1sc(NC(=O)CCC(=O)O)c(C#N)c1C	-3.8	-2.0	0.8	6.2	-4.9
CCOc1cc(N2CCOCC2)c(OCC)cc1NC(=O)c1ccc(F)c(S(=O)(=O)N2CCOCC2)c1	1.4	8.2	-0.5	-3.2	-17.9
COCCCNc1nc2c(S(=O)(=O)c3ccccc3)nnn2c2ccc(Cl)cc12	·	-2.9	0.1	·	·
O=C(COC(=O)c1cc(-c2cccs2)nn1-c1ccccc1)Nc1ccc(Cl)c([N+](=O)[O-])c1	-1.0	-3.2	14.6	43.9*	-7.1
c1ccc(-c2ccccc2OCCOCCN2CCNCC2)cc1	-2.4	-24.7	1.4	-30.1	-14.1
CC(=O)Nc1ccccc1C(=O)N1CC(C)OC(C)C1 (stereo not given)	-0.6	39.7*	0.8	1.4	-15.7
Cc1ccc(OCC(O)CN2CCN(c3ccc(C)cc3)CC2)cc1 (stereo not given)	-2.5	-24.1	-0.3	53.2*	-2.0
CCN(CC)c1ccc2cc(-c3nc4ccccc4[nH]3)c(=O)oc2c1	5.3	-13.5	104.2*	76.3*	17.0
Cn1c(NCCc2ccccc2)cc(=O)n(C)c1=O	0.5	-3.2	0.8	0.0	0.4
Cc1cc(NC(=O)c2ccccc2F)nc2c1c(=O)oc1ccccc12	-0.2	41.6*	-0.1	-4.4	-7.3
CCOc1ccc(CCNC(=O)COC(=O)Cn2nc(C)c([N+](=O)[O-])c2C)cc1OCC	-5.3	7.7	-0.1	1.2	-12.6
CC1CCCCC1NC(=O)CSc1nc2ccccc2[nH]1 (stereo not given)	-3.4	36.9*	-2.6	-14.6	-1.3
O=C(Nc1ccc2c(c1)OCCO2)c1cc2ccccc2o1	0.0	-6.4	-0.9	32.6*	-18.3
O=C(O)c1ccccc1NC(=O)c1cc2ccccc2oc1=O	-1.1	0.4	2.0	13.8	50.8*
CCCCN1CC(c2nc3ccccc3n2CCCCOc2c(C)cccc2C)CC1=O (stereo not given)	·	-0.1	1.6	·	·
Cc1cc(NC(=O)CCC(=O)N(CCC(C)C)C(C(=O)NC2CCCC2)c2ccccc2C)no1 (stereo not given)	7.9	-2.2	1.2	51.5*	-1.4
COc1cc(C(=O)NCC(c2cccs2)N(C)C)cc(Cl)c1OC(C)C (stereo not given)	-3.6	-14.9	0.5	34.5*	-30.4
COc1ccccc1CN1CCCC(N2CCN(c3ccccc3OC)CC2)C1 (stereo not given)	-3.0	-14.0	0.8	-6.2	-2.6
SMILES	D2 ag-1	D2 PAM-1	D2 ag-2	D2 antagonist	D2 PAM-2
Cc1ccc(-c2c3c(nc4sc(C(N)=O)c(N)c24)CCCC3)o1	-0.3	-12.8	30.8*	-6.6	-5.5
CC1=C(C)CC(C(=O)NC2CCCC2)C(C(=O)O)C1 (stereo not given)	-1.5	4.7	0.3	-3.9	0.1
COc1cc2c(C#CCCO)c(-c3ccsc3)oc(=O)c2cc1OC	3.0	·	·	·	3.6
CCOC(=O)CNc1ccc2c(c1)OCO2	-4.9	·	-0.6	39.9*	-15.3
O=C(c1ccccc1)N(Cc1ccco1)C1CCS(=O)(=O)C1 (stereo not given)	-2.5	2.1	4.1	37.4*	-9.0
COc1ccc(CCNC(=O)c2noc3c2CCCC3)cc1OC	-0.8	1.8	-0.1	42.2*	-13.4
CC(=O)Nc1ccc(Sc2ncccc2C(=O)Nc2ccc(F)cc2)cn1	0.0	5.9	32.6*	2.0	-4.0
Cc1ccc(OCC(=O)O/N=C(\N)Cc2cccs2)cc1C	-1.5	·	·	·	-4.3
CCCCN(C)CCN1C(=O)C2C(C(=O)Nc3cccc(OC)c3)C3C=CC2(O3)C1C(=O)NC1CCCCC1C (stereo not given)	0.6	5.5	-2.3	5.4	-2.5
C[C@H]1Cn2cnc(C(=O)Nc3cccc(Cl)c3)c2C(=O)N1	2.1	·	·	·	·
c1ccc(COc2ccc(OCCCCN3CCCC3)cc2)cc1	-6.3	0.6	2.6	-1.8	-23.2
CC(=O)Nc1sc(N/N=C\c2ccc(O)cc2)nc1-c1cccs1	6.7	12.8	-1.4	-16.9	14.0
CCOC(=O)N1CCN(C(=O)C(=O)Nc2sc3c(c2C(N)=O)CC(C)(C)OC3)CC1	-0.8	4.8	-0.2	33.0*	6.7
COc1ccccc1/C=C/CN1CCN(Cc2ccc(F)cc2)C(CCO)C1 (stereo not given)	-2.1	·	·	·	-17.6
CSCC(C)N1CCC(CCC(=O)NC2CC2)CC1 (stereo not given)	-4.1	101.2*	0.1	-22.7	-4.1
COC(=O)c1[nH]c2cccc(C)c2c1NC(=O)CN1CCN(C(=O)c2ccco2)CC1	10.2	11.8	0.7	-2.4	3.7
C/C(=N\NC(=S)Nc1cc(S(=O)(=O)N2CCOCC2)ccc1Cl)c1ccc(N2CCOCC2)cc1	5.3	10.6	1.1	34.7*	-8.6
CCc1nc2nc(C)c(NS(=O)(=O)c3cccs3)c(=O)n2[nH]1	-4.2	51.4*	-2.0	0.2	-7.9
COc1ccc(C(=O)c2ccc(N3CCN(C4CC(=O)NC4=O)CC3)cc2)cc1F (stereo not given)	-1.2	3.0	-0.1	34.0*	14.0
CSCCC(NC(=O)c1ccco1)C(=O)N1CCN(C(c2ccccc2)c2ccccc2)CC1 (stereo not given)	-1.3	10.9	-0.6	34.4*	-7.6
CCOC(=O)C1CCCN(Cc2ccc(OC)c(OCc3ccccc3)c2)C1 (stereo not given)	-5.4	-20.7	-1.4	45.4*	-3.2
Cc1nc([N+](=O)[O-])c(Br)n1CC(=O)c1cccc([N+](=O)[O-])c1	5.9	24.8	0.0	-8.6	5.3
Cc1sc2nc(C3CC3)nc(SCC(=O)NCc3ccco3)c2c1C	6.4	11.5	-0.1	8.4	-14.9
